Screen size: about 370,000 compounds; about 620 (0.17%) were called active.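 The calls were made as follows: active = inhibition above the mean inhibition of all tested compounds plus 3 SD, set per campaign (cut at about 52% in these data); inactive = the rest.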 The list comes from a sample in which actives are over-represented; it also holds similar structures and randomly drawn compounds.
The compounds below were run against Nuclear receptor coactivator 2 (Homo sapiens) (UniProt Q15596) (assay: inhibition of GAL4-SRC2 driven luciferase reporter, primary screen, SRC2 inhibitor project, cell-based, luminescence (AID 651957;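 also: 0% = DMSO treated cells and 100% = cells given Gossypol at 36 µM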)). Details: HEK293 GAL4-SRC2 luciferase reporter, at 9 µM, active compounds read high.
Chain of Nuclear receptor coactivator 2 (Homo sapiens) (Q15596 whole entry, looked up, the tested form may be a part): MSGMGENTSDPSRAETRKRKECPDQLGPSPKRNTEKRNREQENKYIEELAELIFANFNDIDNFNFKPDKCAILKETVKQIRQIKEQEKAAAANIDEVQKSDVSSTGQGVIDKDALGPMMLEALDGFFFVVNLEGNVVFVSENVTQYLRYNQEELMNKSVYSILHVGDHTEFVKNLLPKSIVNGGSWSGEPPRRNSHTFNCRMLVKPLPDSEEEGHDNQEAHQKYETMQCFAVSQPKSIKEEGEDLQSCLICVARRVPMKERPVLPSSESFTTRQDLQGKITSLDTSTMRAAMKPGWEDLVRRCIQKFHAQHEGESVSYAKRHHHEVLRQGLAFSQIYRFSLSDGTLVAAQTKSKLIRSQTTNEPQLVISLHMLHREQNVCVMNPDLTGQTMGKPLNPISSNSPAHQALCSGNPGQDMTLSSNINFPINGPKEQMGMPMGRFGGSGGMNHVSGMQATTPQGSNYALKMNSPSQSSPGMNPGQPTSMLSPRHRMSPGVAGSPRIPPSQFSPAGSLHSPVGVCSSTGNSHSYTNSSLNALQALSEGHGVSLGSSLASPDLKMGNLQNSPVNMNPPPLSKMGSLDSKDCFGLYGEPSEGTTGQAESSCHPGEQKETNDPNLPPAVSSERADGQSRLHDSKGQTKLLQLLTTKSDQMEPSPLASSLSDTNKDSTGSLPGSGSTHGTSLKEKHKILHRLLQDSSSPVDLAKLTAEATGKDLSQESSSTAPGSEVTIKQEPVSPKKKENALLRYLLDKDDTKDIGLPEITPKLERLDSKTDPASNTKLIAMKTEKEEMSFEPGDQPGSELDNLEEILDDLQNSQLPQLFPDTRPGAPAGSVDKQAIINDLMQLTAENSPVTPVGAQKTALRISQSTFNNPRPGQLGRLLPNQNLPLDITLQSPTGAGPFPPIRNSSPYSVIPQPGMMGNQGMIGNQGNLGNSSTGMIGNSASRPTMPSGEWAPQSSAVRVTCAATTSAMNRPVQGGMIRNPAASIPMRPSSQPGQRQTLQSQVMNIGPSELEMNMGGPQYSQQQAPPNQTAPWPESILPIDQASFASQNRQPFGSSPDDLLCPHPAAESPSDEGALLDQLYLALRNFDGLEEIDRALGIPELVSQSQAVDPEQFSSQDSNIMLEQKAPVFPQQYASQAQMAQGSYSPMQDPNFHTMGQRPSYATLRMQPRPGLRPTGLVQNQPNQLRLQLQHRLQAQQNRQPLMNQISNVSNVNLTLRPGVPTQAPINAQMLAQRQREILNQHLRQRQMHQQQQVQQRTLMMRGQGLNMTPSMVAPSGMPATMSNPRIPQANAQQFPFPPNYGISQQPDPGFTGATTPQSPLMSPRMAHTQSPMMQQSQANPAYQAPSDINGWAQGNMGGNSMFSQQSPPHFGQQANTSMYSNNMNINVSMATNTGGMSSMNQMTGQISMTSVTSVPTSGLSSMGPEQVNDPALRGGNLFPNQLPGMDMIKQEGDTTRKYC

inhibition, inactive:
CC(=O)OC12CCCN(C1)/C(=C/c1ccncc1)C2 (stereo not drawn) 12.7%
Cc1noc(C)c1S(=O)(=O)N(C)C[C@H]1OCCCC[C@@H](C)Oc2ccc(NC(=O)CCCN(C)C)cc2C(=O)N([C@H](C)CO)C[C@@H]1C -6.35%
CCCCCCCCN1C(=O)[C@@H](CC(=O)NCCCC)C[C@@]2(C(=O)OC)C1=C[C@H](C(C)(C)C)O[C@@H]2C -9.63%
CC(C)Cc1nc(Nc2ccc(S(=O)(=O)N3CCCC3)cc2)c2nnn(Cc3ccccc3)c2n1 -14.5%
CC(OC(=O)CN1C(=O)C2CCCCC2C1=O)C(=O)Nc1ncc(Cl)cc1Cl (stereo not drawn) 1.55%
O=C(NCc1ccccn1)[C@@H]1CCCN1C(=O)[C@@H]1CCCN1C(=O)c1ccccc1 -0.2%
Cc1ccc(CSc2nnc(SCC(=O)NN=Cc3cc(Br)ccc3F)s2)cc1 15%
CCOc1ccc(S(=O)(=O)NCCCn2ccnc2)cc1NC(C)=O 12.2%
COc1cccc(CN2CCN(Cc3ccc4cccc(F)c4n3)CC2CCO)c1 (stereo not drawn) -4.49%
Cc1ccc(C2=CCN(C)C(=O)N2c2ccc(Cl)cc2)cc1 30.5%
CCOC(=O)C1CCCN(C(=O)c2cccc3ccccc23)CC1 (stereo not drawn) 7.84%
Cc1csc(NC(=O)CN2CCCCCC2)n1 -13.9%
CCCC(CCC(=O)OC)(C(=O)OCC)c1csc(N)n1 (stereo not drawn) 11%
Cc1nc(-c2ccccc2)cn2c1nc1ccccc12 7.57%
COc1cc(Cl)c(C)cc1NC(=O)COC(=O)c1cc(SC)ccc1Cl -3.4%
CCCc1nc(SCC(=O)N2CCCC2)c2c(=O)n(C)c(=O)n(C)c2n1 2.56%
CCOC(=O)[C@@]12CN(C(=O)OC(C)(C)C)CC=C1N(Cc1ccc(OC)cc1)C(=O)[C@H]2CC(=O)NCc1ccc(OC)c(OC)c1 -4.35%
COc1cc(C(=O)Nc2cc(C(F)(F)F)ccc2N2CCOCC2)ccc1O -7.29%
O=S1(=O)c2ccc(Br)cc2OC[C@@H](Cc2ccccc2)N1Cc1cn(Cc2ccco2)nn1 -13.6%
COc1cc(/C=C/C(=O)OCC(=O)Nc2cccc(Oc3ccccc3)c2)ccc1O 11.1%
O=C(Nc1ccccc1)N1CCN(Cc2nc3ccccc3c(=O)[nH]2)CC1 -10.6%
O=C(C1CCN(S(=O)(=O)c2ccccc2)CC1)N1CCN(C2CCCCC2)CC1 14.3%
O=C(CSc1nnc(-c2ccccc2)n1Cc1ccco1)Nc1ccccc1-c1ccccc1 -16.5%
CC(=O)C1=C(C)N(Cc2ccccc2)C(=S)NC1c1cccc(Br)c1 (stereo not drawn) -0.56%
CCNC(=S)N1CCC(c2nc3cc(C)c(C)cc3[nH]2)CC1 -32.6%
Cc1ccc(-n2c(SCC(=O)Nc3cccc4ccccc34)nnc2-c2ccco2)cc1 -19.3%
COc1ccc(CCOC2OC(CO)C(OC(=O)/C=C/c3ccc(O)c(OC)c3)C(O[C@H]3O[C@@H](C)[C@H](O)[C@@H](O)[C@H]3O)C2O)cc1O (stereo partly drawn) -2.46%
CCCC(=O)N1CCC1(C)C(=O)NCc1ccc(SC)cc1 (stereo not drawn) -38.9%
O=C1NC(c2ccccc2)CCC1(Cl)Cl (stereo not drawn) -13.7%
COc1ccc(CN2C(=O)N3Cc4cc(OC)ccc4C3CS2(=O)=O)cc1 (stereo not drawn) 15.8%
O=C(CCS(=O)(=O)c1ccccc1)Nc1ccc(Cl)c(Cl)c1 -2.79%
CCOC(=O)N1CCN(C(=O)C[C@H]2C[C@@]3(C(=O)OC)C(=C[C@H](C(C)(C)C)O[C@@H]3C)N(Cc3ccc(Cl)cc3Cl)C2=O)CC1 23.9%
Cc1nnc(NC(=O)CSc2nccn2-c2cccc(C)c2C)s1 -5.88%
CC(C)CC1NC(=O)c2cc(Cl)ccc2-n2c1nc1ccccc1c2=O (stereo not drawn) 5.29%
C=CC1C(OC2OC(CO)C(O)C(O)C2O)OC=C(C(=O)OC)C1CC1CC(=O)CC(CC(=O)CCc2ccc(O)cc2)O1 (stereo not drawn) -3.45%
Cc1ccccc1NC(=O)c1nn(-c2ccc(F)c(F)c2)ccc1=O 1.35%
C=CCN1C(=O)[C@H](CC(=O)NCCCN2CCCC2=O)[C@@]2(C(=O)OCC)CCCC=C12 -13.7%
C[C@H](NC(=O)C1CC(=O)N(c2ccc3c(c2)OCO3)C1)C(=O)NCc1ccco1 (stereo partly drawn) -21.3%
CCOC(=O)C1=C(CC)Nc2ccccc2N=C1N 12.5%
COC(=O)c1cc(S(=O)(=O)N2CCN(c3ccccc3C)CC2)cn1C 20.3%
Cc1cccc(NC(=O)c2cc3c(C)nn(-c4ccccc4)c3s2)c1 0.27%
COc1c(C=O)c(CCN(C)C(=O)c2ccc(F)cc2)cc2c1OCO2 0.41%
CN1CCNC(=O)C1CC(=O)NCCC1=CCCCC1 (stereo not drawn) 20.1%
O=C(NCc1ccccc1)[C@H]1CCCN1C(=O)[C@H]1CCCN1C(=O)N1CCOCC1 3.99%
N#C/C(=C/c1ccc(Cl)cc1)NC(=O)c1ccccc1 -29%

inhibition, active:
Cc1ccsc1C(=O)OCC(=O)c1cc(C)n(CC2CCCO2)c1C (stereo not drawn) 73.2%
CC1=CC(C)(C)Nc2ccc(OC(=O)CN3C(=O)C4CCCCC4C3=O)cc21 (stereo not drawn) 52.7%
OCCCNc1nccc(-c2cc(Nc3cccc(Cl)c3)ncn2)n1 56.3%
OCCN1CCN(C(=S)c2ccc(-c3ccccc3)cc2)CC1 71.1%
C[C@H]1CCC/C=C/C(=O)c2c(O)cc(O)cc2CC(=O)O1 64.6%
CC(C)(C)c1ccc(Oc2ccc(N)cc2)cc1 92%
COc1ccc(C(=O)Nc2ccccc2C(=O)N/N=C/c2ccc(O)c(OC)c2)cc1 55%
CCOc1ccc(NC(=S)NC(=O)/C=C/c2ccc(OC)cc2)c([N+](=O)[O-])c1 95.6%
C=CCn1c(C)cc(C2=NNC(=NCC)SC2)c1C 84.4%
Cc1cccc(NC(=O)c2nc(S(=O)(=O)Cc3ccccc3)ncc2Cl)c1 64.1%
CCOc1cc(/C=C(/C#N)c2ccc(Cl)cc2)cc(Cl)c1OCC(=O)O 56.9%
O=C(Nc1ccccc1Cl)/C(Cl)=C(\Cl)S(=O)c1ccccc1 (stereo not drawn) 85.5%
COc1ccc(OC)c(NC(=O)c2cc(-c3cc(F)ccc3OCC3CCCO3)n[nH]2)c1 (stereo not drawn) 75.3%

From PubChem BioAssay AID651957 (The Scripps Research Institute Molecular Screening Center, 2012)
